Source: PubChem BioAssay AID1159580 (chemical genetic matrix, 2015)
In all, about 5,500 compounds went through this assay and about 2,000 (36%) were called active. Roughly 18% stayed inconclusive and do not appear here. Cut-off read from the data, not from the text of the source: active = normalized growth mostly below about 0.91 (no sharp cut-off); inconclusive = no clear call, values can overlap the other calls; inactive = mostly above about 0.92. This is one part of the list.

Assay: chemical genetic growth profiling, strain panel (AID 1159580);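 note: tested at 20 µM; growth read once vehicle control cultures reached saturation at 30 °C; 1 = growth at the plate median or of vehicle wells; lower values mean less growth of the strain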
Settings: growth OD

Measured: normalized growth

C1CCC(C(CC2CCCCN2)C2CCCCC2)CC1 (centres undefined)
active: S. cerevisiae deletion strains, locus YJR075W, strain HOC1, active compounds read low 0.606 | S. cerevisiae deletion strains, locus YKL190W, strain CNB1, active compounds read low 0.143 | S. cerevisiae deletion strains, locus YKR001C, strain vps1, active compounds read low 0.0792 | S. cerevisiae deletion strains, locus YLR039C, strain RIC1, active compounds read low 0.247 | S. cerevisiae deletion strains, locus YLR058C, strain SHM2, active compounds read low 0.703 | S. cerevisiae deletion strains, locus YLR262C, strain YPT6, active compounds read low 0.151 | S. cerevisiae deletion strains, locus YLR268W, strain sec22, active compounds read low 0.605 | S. cerevisiae deletion strains, locus YLR320W, strain mms22, active compounds read low 0.862 | S. cerevisiae deletion strains, locus YLR330W, strain CHS5, active compounds read low 0.381 | S. cerevisiae deletion strains, locus YLR342W, strain FKS1 (second series), active compounds read low 0.167 | S. cerevisiae deletion strains, locus YLR371W, strain rom2, active compounds read low 0.266 | S. cerevisiae deletion strains, locus YLR418C, strain cdc73, active compounds read low 0.423 | S. cerevisiae deletion strains, locus YML016C, strain PPZ1, active compounds read low 0.363 | S. cerevisiae deletion strains, locus YML032C, strain rad52, active compounds read low 0.877 | S. cerevisiae deletion strains, locus YMR058W, strain fet3, active compounds read low 0.853 | S. cerevisiae deletion strains, locus YMR223W, strain ubp8, active compounds read low 0.454 | S. cerevisiae deletion strains, locus YMR231W, strain pep5, active compounds read low 0.0752 | S. cerevisiae deletion strains, locus YMR263W, strain SAP30, active compounds read low 0.843 | S. cerevisiae deletion strains, locus YMR307W, strain GAS1, active compounds read low 0.174 | S. cerevisiae deletion strains, locus YNL067W, strain RPL9B, active compounds read low 0.793 | S. cerevisiae deletion strains, locus YNL233W, strain BNI4, active compounds read low 0.245 | S. cerevisiae deletion strains, locus YNL307C, strain MCK1, active compounds read low 0.267 | S. cerevisiae deletion strains, locus YNR052C, strain pop2, active compounds read low 0.14 | S. cerevisiae deletion strains, locus YOL006C, strain TOP1, active compounds read low 0.115 | S. cerevisiae deletion strains, locus YOR061W, strain CKA2, active compounds read low 0.114 | S. cerevisiae deletion strains, locus YOR069W, strain VPS5, active compounds read low 0.906 | S. cerevisiae deletion strains, locus YOR106W, strain vam3, active compounds read low 0.458 | S. cerevisiae deletion strains, locus YOR136W, strain idh2, active compounds read low 0.77 | S. cerevisiae deletion strains, locus YOR184W, strain ser1, active compounds read low 0.608 | S. cerevisiae deletion strains, locus YOR270C, strain vph1, active compounds read low 0.452 | S. cerevisiae deletion strains, locus YPL051W, strain arl3, active compounds read low 0.886 | S. cerevisiae deletion strains, locus YPL055C, strain LGE1, active compounds read low 0.4 | S. cerevisiae deletion strains, locus YPR163C, strain tif3, active compounds read low 0.0807 | S. cerevisiae deletion strains, locus YPR167C, strain met16, active compounds read low 0.844 | S. cerevisiae deletion strains, strain wtn01, active compounds read low 0.317 | S. cerevisiae strains, strain wild type, active compounds read low 0.314
inactive: S. cerevisiae deletion strains, locus YJR066W, strain TOR1, active compounds read low 0.973 | S. cerevisiae deletion strains, locus YKL009W, strain mrt4, active compounds read low 1 | S. cerevisiae deletion strains, locus YKL068W, active compounds read low 1.01 | S. cerevisiae deletion strains, locus YKL085W, strain MDH1 (second series), active compounds read low 0.996 | S. cerevisiae deletion strains, locus YKL085W, strain MDH1, active compounds read low 0.996 | S. cerevisiae deletion strains, locus YKL160W, strain elf1, active compounds read low 0.952 | S. cerevisiae deletion strains, locus YKR026C, strain gcn3, active compounds read low 0.988 | S. cerevisiae deletion strains, locus YKR091W, strain srl3, active compounds read low 0.989 | S. cerevisiae deletion strains, locus YLL001W, strain dnm1, active compounds read low 0.992 | S. cerevisiae deletion strains, locus YLL026W, active compounds read low 0.985 | S. cerevisiae deletion strains, locus YLL041C, strain sdh2, active compounds read low 0.967 | S. cerevisiae deletion strains, locus YLR027C, strain aat2, active compounds read low 0.977 | S. cerevisiae deletion strains, locus YLR102C, strain apc9, active compounds read low 1.01 | S. cerevisiae deletion strains, locus YLR113W, strain HOG1, active compounds read low 1.02 | S. cerevisiae deletion strains, locus YLR221C, strain rsa3, active compounds read low 0.98 | S. cerevisiae deletion strains, locus YLR258W, strain gsy2, active compounds read low 0.99 | S. cerevisiae deletion strains, locus YLR262C, strain YPT6 (second series), active compounds read low 1.08 | S. cerevisiae deletion strains, locus YLR342W, strain FKS1, active compounds read low 0.981 | S. cerevisiae deletion strains, locus YLR357W, strain rsc2, active compounds read low 0.963 | S. cerevisiae deletion strains, locus YLR370C, strain arc18, active compounds read low 0.981 | S. cerevisiae deletion strains, locus YLR384C, strain iki3, active compounds read low 0.972 | S. cerevisiae deletion strains, locus YML120C, strain ndi1, active compounds read low 0.973 | S. cerevisiae deletion strains, locus YML124C, strain tub3, active compounds read low 0.954 | S. cerevisiae deletion strains, locus YMR078C, strain ctf18, active compounds read low 1.02 | S. cerevisiae deletion strains, locus YMR125W, strain sto1, active compounds read low 0.897 | S. cerevisiae deletion strains, locus YMR129W, active compounds read low 0.972 | S. cerevisiae deletion strains, locus YMR205C, strain PFK2, active compounds read low 0.93 | S. cerevisiae deletion strains, locus YNL071W, strain lat1, active compounds read low 0.975 | S. cerevisiae deletion strains, locus YNL183C, strain NPR1, active compounds read low 0.976 | S. cerevisiae deletion strains, locus YNL209W, strain ssb2, active compounds read low 0.974 | S. cerevisiae deletion strains, locus YNL248C, strain rpa49, active compounds read low 0.926 | S. cerevisiae deletion strains, locus YNL250W, strain rad50, active compounds read low 1.01 | S. cerevisiae deletion strains, locus YNL271C, strain bni1, active compounds read low 1.01 | S. cerevisiae deletion strains, locus YNL298W, strain CLA4, active compounds read low 1.01 | S. cerevisiae deletion strains, locus YNL322C, strain KRE1 (second series), active compounds read low 0.975 | S. cerevisiae deletion strains, locus YNR049C, strain mso1, active compounds read low 0.99 | S. cerevisiae deletion strains, locus YOL147C, strain pex11, active compounds read low 0.941 | S. cerevisiae deletion strains, locus YOR001W, strain rrp6, active compounds read low 0.893 | S. cerevisiae deletion strains, locus YOR070C, strain gyp1, active compounds read low 0.979 | S. cerevisiae deletion strains, locus YOR080W, strain dia2, active compounds read low 0.988 | S. cerevisiae deletion strains, locus YOR083W, strain WHI5, active compounds read low 0.94 | S. cerevisiae deletion strains, locus YOR144C, strain elg1, active compounds read low 1.02 | S. cerevisiae deletion strains, locus YOR231W, strain MKK1, active compounds read low 1.02 | S. cerevisiae deletion strains, locus YOR265W, strain rbl2, active compounds read low 0.979 | S. cerevisiae deletion strains, locus YOR290C, strain snf2, active compounds read low 0.869 | S. cerevisiae deletion strains, locus YOR316C, strain cot1, active compounds read low 0.97 | S. cerevisiae deletion strains, locus YPL078C, strain atp4, active compounds read low 0.973 | S. cerevisiae deletion strains, locus YPL106C, strain sse1, active compounds read low 0.984 | S. cerevisiae deletion strains, locus YPL240C, strain hsp82, active compounds read low 0.98 | S. cerevisiae deletion strains, locus YPL241C, strain CIN2, active compounds read low 0.93 | S. cerevisiae deletion strains, locus YPL256C, strain CLN2, active compounds read low 1.02 | S. cerevisiae deletion strains, locus YPR119W, strain clb2, active compounds read low 0.935 | S. cerevisiae deletion strains, locus YPR141C, strain kar3, active compounds read low 1.03
